Experimental data published in the supplement of paper PMC6609913.
Counter-ions that a name gives are not always drawn. ± gives the standard deviation of the averaged measurements. In all, about 1,300 compounds were measured (“normalised cell viability”: median about 1, lowest 2% from about 0.15 on). Only a selection was taken, and the lowest values are over-represented in it overall.

System: V-C8 + BRCA2 (BRCA2-proficient hamster cells)
Experiment: normalised cell viability (fraction of plate median); higher = more viable cells (less toxic)
Details: 5 µM
Method in brief: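 Hamster V-C8 cells with and without restored BRCA2 were exposed in 96-well plates to library drugs at 5 μM for 3 days (screen 1) or 6 days (screen 2). Cell viability was scored by resazurin assay, then median-plate normalised, averaging triplicate wells.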

CCCCC(CC)CNC(=N)NC(=N)NCCCCCCNC(=N)NC(=N)NCC(CC)CCCC (centres undefined) [Alexidine dihydrochloride]
normalised cell viability (treatment time: 3 days): 0.143 ± 0.002
normalised cell viability (treatment time: 6 days): 0.149 ± 0.011

O=C1c2cccc(O)c2C(=O)c2c(O)cccc21 [1,8-Dihydroxyanthraquinone]
normalised cell viability (treatment time: 3 days): 0.853 ± 0.051
normalised cell viability (treatment time: 6 days): 0.914 ± 0.076

CC[C@H](c1ccc(O)cc1)[C@@H](CC)c1ccc(O)cc1 [Hexestrol]
normalised cell viability (treatment time: 3 days): 0.9735 ± 0.0097
normalised cell viability (treatment time: 6 days): 0.944 ± 0.19

COc1nc(C)nc(Cl)c1NC1=NCCN1 [Moxonidine]
normalised cell viability (treatment time: 3 days): 1.014 ± 0.0037
normalised cell viability (treatment time: 6 days): 0.9963 ± 0.0028

CC(C)(C)NC(=O)[C@@H]1C[C@@H]2CCCC[C@@H]2CN1C[C@@H](O)[C@H](Cc1ccccc1)NC(=O)[C@H](CC(N)=O)NC(=O)c1ccc2ccccc2n1 [Saquinavir mesylate]
normalised cell viability (treatment time: 3 days): 0.842 ± 0.061
normalised cell viability (treatment time: 6 days): 0.952 ± 0.073

O=C(O)CCC(=O)Nc1ccc(S(=O)(=O)Nc2nccs2)cc1 [Succinylsulfathiazole]
normalised cell viability (treatment time: 3 days): 0.979 ± 0.083
normalised cell viability (treatment time: 6 days): 1.04 ± 0.04

CCN(CC)CCOC(=O)C1(c2ccc([N+](=O)[O-])cc2)CCCC1 [Nitrocaramiphen hydrochloride]
normalised cell viability (treatment time: 3 days): 1.06 ± 0.024
normalised cell viability (treatment time: 6 days): 1.038 ± 0.0056

Nc1ccc(S(=O)(=O)Nc2ccnn2-c2ccccc2)cc1 [Sulfaphenazole]
normalised cell viability (treatment time: 3 days): 1.07 ± 0.02
normalised cell viability (treatment time: 6 days): 1.01 ± 0.041

CCN(CC)CCc1nc(-c2ccccc2)no1 [Oxalamine citrate salt]
normalised cell viability (treatment time: 3 days): 1 ± 0.018
normalised cell viability (treatment time: 6 days): 1.01 ± 0.03

CC(C)(O/N=C(\C(=O)N[C@@H]1C(=O)N2C(C(=O)[O-])=C(C[n+]3ccccc3)CS[C@H]12)c1csc(N)n1)C(=O)O [Ceftazidime pentahydrate]
normalised cell viability (treatment time: 3 days): 1.03 ± 0.011
normalised cell viability (treatment time: 6 days): 1 ± 0.039

C[C@@H]1NC(=O)NC1=O [Methylhydantoin-5-(L)]
normalised cell viability (treatment time: 3 days): 0.988 ± 0.053
normalised cell viability (treatment time: 6 days): 1.07 ± 0.046

COc1ccc(C2CNC(=O)C2)cc1OC1CCCC1 (centres undefined) [Rolipram]
normalised cell viability (treatment time: 3 days): 0.985 ± 0.037
normalised cell viability (treatment time: 6 days): 1.15 ± 0.22

O=C1CC2(CCCC2)CC(=O)N1CCCCN1CCN(c2ncccn2)CC1 [Buspirone hydrochloride]
normalised cell viability (treatment time: 3 days): 0.997 ± 0.038
normalised cell viability (treatment time: 6 days): 1.083 ± 0.0083

CC1(C)OC(=O)NC1=O [Dimethadione]
normalised cell viability (treatment time: 3 days): 1.08 ± 0.064
normalised cell viability (treatment time: 6 days): 0.964 ± 0.043

Nc1c2ccccc2nc2ccccc12 [Aminacrine]
normalised cell viability (treatment time: 3 days): 0.139 ± 0.0043
normalised cell viability (treatment time: 6 days): 0.156 ± 0.024

CC=CC1=C(C(=O)O)N2C(=O)[C@@H](NC(=O)[C@H](N)c3ccc(O)cc3)[C@H]2SC1 [Cefprozil]
normalised cell viability (treatment time: 3 days): 0.951 ± 0.071
normalised cell viability (treatment time: 6 days): 0.908 ± 0.072

CN1C(C)(C)CCCC1(C)C [Pempidine tartrate]
normalised cell viability (treatment time: 3 days): 1.1 ± 0.035
normalised cell viability (treatment time: 6 days): 1.007 ± 0.0034

C[C@@H]1CCC[C@H](C)N1NC(=O)c1ccc(Cl)c(S(N)(=O)=O)c1 [Clopamide]
normalised cell viability (treatment time: 3 days): 1.22 ± 0.11
normalised cell viability (treatment time: 6 days): 0.9899 ± 0.0083

CN1CCC(OC(c2ccccc2)c2ccccc2)CC1 [Diphenylpyraline hydrochloride]
normalised cell viability (treatment time: 3 days): 0.976 ± 0.11
normalised cell viability (treatment time: 6 days): 1.04 ± 0.037

CC(C)Oc1ccc2c(=O)c(-c3ccccc3)coc2c1 [Ipriflavone]
normalised cell viability (treatment time: 3 days): 0.993 ± 0.029
normalised cell viability (treatment time: 6 days): 1.08 ± 0.11

O=S(=O)(O)CCS [Mesna]
normalised cell viability (treatment time: 3 days): 1.06 ± 0.07
normalised cell viability (treatment time: 6 days): 1.02 ± 0.024

CC(=O)OCC(=O)[C@@]12OC(C)(C)O[C@@H]1C[C@H]1[C@@H]3C[C@H](F)C4=CC(=O)C=C[C@]4(C)[C@@]3(F)[C@@H](O)C[C@@]12C [Fluocinonide]
normalised cell viability (treatment time: 3 days): 1.04 ± 0.017
normalised cell viability (treatment time: 6 days): 1.06 ± 0.04

COC(=O)Nc1nc2cc(Sc3ccccc3)ccc2[nH]1 [Fenbendazole]
normalised cell viability (treatment time: 3 days): 0.183 ± 0.0078
normalised cell viability (treatment time: 6 days): 0.179 ± 0.017

N#Cc1ccc(C2CCCc3cncn32)cc1 (centres undefined) [Fadrozole hydrochloride]
normalised cell viability (treatment time: 3 days): 0.955 ± 0.11
normalised cell viability (treatment time: 6 days): 0.949 ± 0.078

O=C1C=CC(=O)c2c1ccc1c2ccc2ccccc21 [Chrysene-1,4-quinone]
normalised cell viability (treatment time: 3 days): 1.024 ± 0.0027
normalised cell viability (treatment time: 6 days): 1 ± 0.11

CCCN[C@H]1CCc2nc(N)sc2C1 [Pramipexole]
normalised cell viability (treatment time: 3 days): 0.9625 ± 0.0076
normalised cell viability (treatment time: 6 days): 0.987 ± 0.022

CCN(CC)CCOc1ccc(C(=C(Cl)c2ccccc2)c2ccccc2)cc1 [Clomiphene citrate (Z,E)]
normalised cell viability (treatment time: 3 days): 0.124 ± 0.0093
normalised cell viability (treatment time: 6 days): 0.128 ± 0.013

CCc1cccc2c3c([nH]c12)C(CC)(CC(=O)O)OCC3 (centres undefined) [Etodolac]
normalised cell viability (treatment time: 3 days): 0.922 ± 0.034
normalised cell viability (treatment time: 6 days): 1.04 ± 0.084

CCC(=O)OCC(=O)[C@@]1(OC(=O)CC)[C@@H](C)C[C@H]2[C@@H]3CCC4=CC(=O)C=C[C@]4(C)[C@@]3(Cl)[C@@H](O)C[C@@]21C [Beclomethasone dipropionate]
normalised cell viability (treatment time: 3 days): 1 ± 0.081
normalised cell viability (treatment time: 6 days): 0.987 ± 0.048

CN1[C@@H]2CC[C@H]1C[C@@H](OC(=O)c1c[nH]c3ccccc13)C2 [Tropisetron HCl]
normalised cell viability (treatment time: 3 days): 1.05 ± 0.12
normalised cell viability (treatment time: 6 days): 1.24 ± 0.074

N=C(N)N/N=C/c1c(Cl)cccc1Cl [Guanabenz acetate]
normalised cell viability (treatment time: 3 days): 1.1 ± 0.022
normalised cell viability (treatment time: 6 days): 1.01 ± 0.082

CCN(CC)C(=O)/C(C#N)=C/c1cc(O)c(O)c([N+](=O)[O-])c1 [Entacapone]
normalised cell viability (treatment time: 3 days): 0.944 ± 0.013
normalised cell viability (treatment time: 6 days): 1.03 ± 0.03

CN1CCN(CCCN2c3ccccc3Sc3ccc(S(=O)(=O)N(C)C)cc32)CC1 [Thioproperazine dimesylate]
normalised cell viability (treatment time: 3 days): 0.884 ± 0.11
normalised cell viability (treatment time: 6 days): 0.834 ± 0.039

Cc1cc(-c2ccccc2)nnc1NCCN1CCOCC1 [Minaprine dihydrochloride]
normalised cell viability (treatment time: 3 days): 1.1 ± 0.02
normalised cell viability (treatment time: 6 days): 1.03 ± 0.048

CC(C)(C)NC[C@H](O)c1ccc(O)c(CO)c1 [Levalbuterol hydrochloride]
normalised cell viability (treatment time: 3 days): 0.965 ± 0.089
normalised cell viability (treatment time: 6 days): 1.004 ± 0.0069

COC(=O)Nc1nc2ccc(SC(C)C)cc2[nH]1 [Methiazole]
normalised cell viability (treatment time: 3 days): 0.231 ± 0.016
normalised cell viability (treatment time: 6 days): 0.245 ± 0.017

COC(=O)C1=C(C)NC(C)=C(C(=O)OC(C)C)C1c1cccc2nonc12 (centres undefined) [Isradipine]
normalised cell viability (treatment time: 3 days): 1.02 ± 0.032
normalised cell viability (treatment time: 6 days): 0.9264 ± 0.0066

CC(=O)N(CC(O)CN(C(C)=O)c1c(I)c(C(=O)NCC(O)CO)c(I)c(C(=O)NCC(O)CO)c1I)c1c(I)c(C(=O)NCC(O)CO)c(I)c(C(=O)NCC(O)CO)c1I (centres undefined) [Iodixanol]
normalised cell viability (treatment time: 3 days): 0.975 ± 0.053
normalised cell viability (treatment time: 6 days): 1 ± 0.059

Cc1onc(-c2ccccc2)c1C(=O)N[C@@H]1C(=O)N2[C@@H]1SC(C)(C)[C@@H]2C(=O)O [Oxacillin sodium]
normalised cell viability (treatment time: 3 days): 1.04 ± 0.042
normalised cell viability (treatment time: 6 days): 0.989 ± 0.025

CN(C)CCC=C1c2ccccc2C=Cc2ccccc21 [Cyclobenzaprine hydrochloride]
normalised cell viability (treatment time: 3 days): 1.06 ± 0.062
normalised cell viability (treatment time: 6 days): 1.08 ± 0.034

CCCCCCC[N+](CC)(CC)CCCCc1ccc(Cl)cc1 [Clofilium tosylate]
normalised cell viability (treatment time: 3 days): 0.897 ± 0.063
normalised cell viability (treatment time: 6 days): 0.935 ± 0.094

CCCC1O[C@@H]2C[C@H]3[C@@H]4CCC5=CC(=O)C=C[C@]5(C)[C@H]4[C@@H](O)C[C@]3(C)[C@]2(C(=O)CO)O1 (some centres undefined) [Budesonide]
normalised cell viability (treatment time: 3 days): 0.9516 ± 0.0071
normalised cell viability (treatment time: 6 days): 0.936 ± 0.024
